A short description of test [1]: AP1 Signaling Pathway (AID 357).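 Also: ME-180 reporter cells stimulated with EGF at its EC50 level; % is scaled to controls: 0 for no effect and ±100 for the full control effect.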 Put shortly: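 Modulation of EGF-driven AP-1 transcription was assessed with a beta-lactamase reporter in ME-180 cells. Compound and EC50 EGF were co-incubated 5 hours at 37 °C before 2.5-hour CCF4 loading at room temperature and dual-emission reading.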
Test [2] is described as follows: Cell Viability - BJ (AID 421; calls by dose curve;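 also: potency is read from the fitted curve at half-maximal effect; cells exposed to compound for 40 hours at 37 °C before readout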). The conditions noted are these: BJ fibroblast viability, qHTS. Put shortly: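 Quantitative HTS: ATP depletion in BJ cells after 40 hr compound exposure in complete culture medium, detected with CellTiter-Glo; AC50 from standard Hill fits.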
The nature of test [3]: Cell Viability - Jurkat (AID 426;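 active = dose-dependent loss of cell ATP signal giving a full or clear fitted curve, ranked by lower potency value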; also: potency is read from the fitted curve at half-maximal effect). The following applies: qHTS. Put shortly: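 Jurkat (clone E6-1, human T-cell leukemia) cells, 5000/well in complete medium, were exposed to compound for 40 hr at 37 °C. Viability was read as intracellular ATP by CellTiter-Glo luminescence; AC50 came from Hill fits of concentration-response data.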
A general note: In qHTS, concentration-response curves come from the screen itself.

Test [4] is described as follows: Cell Viability - Hek293 (AID 427;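 active = compounds whose dose-response curve shows a full or clear partial loss of cell viability, called from curve shape rather than a numeric limit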;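 also: potency is read from the fitted curve at half-maximal effect; cells exposed to compound for 40 hours at 37 °C before reading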). The following applies: qHTS. Put shortly:
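AC50 values derive from Hill-modelled concentration-response of ATP-based luminescence, normalized between DMSO-only and 100 uM tamoxifen controls. Cells were exposed in complete culture medium for 40 hr at 37 °C before detection.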

A short description of test [5]: Cell Viability - HepG2 (AID 433; calls by dose curve;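 also: potency is read from the fitted curve at half-maximal effect; potency for ATP loss meaning cytotoxicity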). The following applies: qHTS. Put shortly: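 ATP luminescence (CellTiter-Glo) after 40 h compound exposure, 37 °C, HepG2, 1500 cells/well, complete medium. Normalized: DMSO = basal, 100 uM tamoxifen = 100% inhibition. AC50 via standard Hill equation.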
Test [6] is described as follows: Cell Viability - MRC5 (AID 434; calls by dose curve;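 also: potency is read from the fitted curve at half-maximal effect; potency reflects cytotoxicity seen as loss of intracellular ATP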). The conditions noted are these: MRC5 lung fibroblast viability, qHTS. Put shortly: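 MRC5 normal human lung fibroblasts (1500/well) were treated with compounds for 40 hr at 37 °C in complete medium, and viable cells were measured as intracellular ATP by CellTiter-Glo luminescence. AC50 came from Hill fits, normalized to DMSO and 100 uM tamoxifen.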

Test [7] can be described thus: Cell Viability - SK-N-SH (AID 435; calls by dose curve; also: potency is read from the fitted curve at half-maximal effect). The following applies: SK-N-SH neuroblastoma cell viability qHTS. Put shortly: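 CellTiter-Glo ATP luminescence, 20 min RT read; cells pre-plated 5 hr, compound 40 hr at 37 °C, 1500 cells/well, complete medium. Normalized DMSO = 0, 100 uM tamoxifen = 100% inhibition; Hill-fit AC50.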
Test [8] is described as follows: NFAT Signaling Pathway (AID 444).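 Also: carbachol stimulus at about its EC50 of 1 µM final; % is scaled to controls: 0 for no effect and ±100 for the full control effect.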 The conditions noted are these: Jurkat NFAT-bla M1, carbachol, beta-lactamase ratio, 5 h. Put shortly:
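Jurkat cells carrying an NFAT-driven β-lactamase reporter and co-transfected muscarinic M1 receptor were treated with compound plus carbachol (1 uM final, an EC50 level) for 5 h at 37 °C. CCF4 loading followed for 1 h at RT; 460/530 nm ratio gave %activity.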

Test [9] is described as follows: Stat Signaling Pathway (AID 446).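 Also: ME-180 cervical cancer cells given 40 pM IL-6 alongside compound; SIE-controlled beta-lactamase reporter measured as 460/530 nm FRET emission ratio; % is scaled to controls: 0 for no effect and ±100 for the full control effect.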 Put shortly: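 IL-6/STAT signaling read in ME-180 cells via an SIE beta-lactamase reporter. Stimulus was 40 pM IL-6 (its AC50) for 5 hrs, so both activation and inhibition register.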
In test [10] the target is Glucocorticoid receptor (Homo sapiens) (UniProt P04150). Put plainly: GR-GFP Redistribution (AID 450;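 active = compounds whose dose series gives a full or clear partial fitted curve of increased nuclear translocation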; also: potency is read from the fitted curve at half-maximal effect). The following applies: U2OS GR-GFP nuclear translocation, laser cytometry, 2 h.
Sequence of Glucocorticoid receptor (Homo sapiens) (P04150 whole entry, looked up): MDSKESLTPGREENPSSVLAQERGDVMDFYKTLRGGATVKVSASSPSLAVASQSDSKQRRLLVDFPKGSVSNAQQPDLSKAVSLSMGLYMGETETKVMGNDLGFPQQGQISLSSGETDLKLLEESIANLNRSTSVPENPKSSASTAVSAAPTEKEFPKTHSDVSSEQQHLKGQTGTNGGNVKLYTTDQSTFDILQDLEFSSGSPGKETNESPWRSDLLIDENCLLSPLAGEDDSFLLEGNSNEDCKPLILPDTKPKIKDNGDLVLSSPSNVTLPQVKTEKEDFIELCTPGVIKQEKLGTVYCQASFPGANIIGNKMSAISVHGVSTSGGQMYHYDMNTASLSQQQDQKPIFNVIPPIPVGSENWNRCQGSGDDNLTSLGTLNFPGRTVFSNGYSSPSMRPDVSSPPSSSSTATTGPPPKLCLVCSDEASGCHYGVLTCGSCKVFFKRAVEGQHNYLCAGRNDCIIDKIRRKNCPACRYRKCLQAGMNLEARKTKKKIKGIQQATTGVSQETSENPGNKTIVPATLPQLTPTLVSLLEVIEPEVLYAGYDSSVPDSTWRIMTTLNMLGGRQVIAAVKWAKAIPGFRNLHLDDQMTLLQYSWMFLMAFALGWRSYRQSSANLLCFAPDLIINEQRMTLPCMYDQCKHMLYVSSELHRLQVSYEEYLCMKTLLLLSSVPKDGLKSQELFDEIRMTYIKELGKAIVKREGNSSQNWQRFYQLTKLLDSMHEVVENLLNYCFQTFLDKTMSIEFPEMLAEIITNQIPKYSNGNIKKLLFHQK
Test [11] has the same target. Put plainly: GR-EFC Redistribution (AID 451; calls by dose curve; also: potency is read from the fitted curve at half-maximal effect). The conditions noted are these: CHO-K1 GR-EFC translocation, beta-gal luminescence, 2 h. Put shortly:
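CHO-K1 cells stably expressing nuclear-localized β-gal enzyme acceptor and GR fused C-terminally to the enzyme donor fragment; ligand-driven nuclear translocation restores β-gal by complementation. Compounds titrated up to 46 uM final, 2 h at 37 °C; luminescence read.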

The target in test [12] is Mitogen-activated protein kinase 10 (Mus musculus) (UniProt Q61831). Put plainly: JNK3 AlphaScreen Assay (AID 530).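 Also: kinase came from lysate of stimulated human HepG2 cells; signal reports phosphorylation of biotinylated GST-cJun 1-79 at Ser73 with 10 µM ATP; % is scaled to controls: 0 for no effect and ±100 for the full control effect.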 Put shortly: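 JNK3 came from HepG2 lysates pre-activated with IL-1beta and TNF-alpha and phosphorylated biotinylated GST-cJun (1-79) at 10 uM ATP, pH 7.6, room temperature. Compounds were titrated. AlphaScreen signal used anti-phospho-cJun (Ser73) antibody.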

Test [13] in a line: Cell Viability - N2a (AID 540; active = well fitted curve in the direction sought with a large enough effect; an effect the other way counts as inactive or inconclusive;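 also: plate controls were DMSO alone for no effect and tamoxifen control for full effect; nearly all actives have a fitted effect of over 45% in size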). The following applies: N2a mouse neuroblastoma cell viability; activity change, negative = cytotoxicity: at 92.2 µM (top of the series). Put shortly:
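Mouse neuroblastoma N2a cells (1500/well) were preincubated 5 hr at 37 °C, then exposed to compounds for 40 hr at 37 °C in complete medium. Viability was read as intracellular ATP by CellTiter-Glo luminescence; AC50 from Hill fits.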

A short description of test [14]: Cell Viability - NIH 3T3 (AID 541; active = well fitted curve in the direction sought with a large enough effect; an effect the other way counts as inactive or inconclusive;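 also: plate controls were DMSO alone for no effect and tamoxifen positive control for full effect; nearly all actives have a fitted effect of over 25% in size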). The following applies: NIH 3T3 cell viability, qHTS; activity change, negative = cytotoxicity: at 92.2 µM (top of the series). Put shortly: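 NIH 3T3 mouse embryo fibroblasts (1000 cells/well) were plated in complete medium and treated with compound for 40 hr at 37 °C. Viability was read as intracellular ATP by CellTiter-Glo luminescence; AC50 values came from Hill-equation fits of concentration-response data.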

Test [15] in a line: Cell Viability - HUV-EC-C (AID 542; active = well fitted curve in the direction sought with a large enough effect; an effect the other way counts as inactive or inconclusive; also: % is scaled to controls: 0 for no effect and ±100 for the full control effect; nearly all actives have a fitted effect of over 35% in size). Put shortly:
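HUV-EC-C normal human vascular endothelial cells, 1000 cells/well, pre-incubated 5 hr at 37 °C, then exposed to compounds for 40 hr at 37 °C in complete medium. Viability measured as intracellular ATP by CellTiter-Glo luminescence; AC50 from Hill fits.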

Test [16] in a line: Cell Viability - SH-SY5Y (AID 544; active = well fitted curve in the direction sought with a large enough effect; an effect the other way counts as inactive or inconclusive;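 also: 0% = DMSO alone and -100% = 100 µM tamoxifen; nearly all actives have a fitted effect of over 55% in size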). The conditions noted are these: SH-SY5Y neuroblastoma cell viability; viability change, negative = cytotoxic: at 92.2 µM (top of the series). Put shortly: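 Human neuroblastoma SH-SY5Y cells (1500/well) in complete medium were exposed to compounds for 40 hr at 37 °C; intracellular ATP was then quantified by CellTiter-Glo luminescence after 20 min at room temperature. AC50 came from Hill-equation concentration-response fits.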

Test [17] in a line: Cell Viability - Renal Proximal Tubule (AID 545; active = well fitted curve in the direction sought with a large enough effect; an effect the other way counts as inactive or inconclusive;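 also: 0% = DMSO only and -100% = 100 µM tamoxifen; nearly all actives have a fitted effect of over 40% in size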). Put shortly: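 Rat kidney proximal tubule cells, freshly isolated; 1000 cells/well, 5 hr settle, compound 40 hr 37 °C. CellTiter-Glo 20 min RT, luminescence read. AC50 by standard Hill fit.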
The nature of test [18]: Cell Viability - Mesenchymal (AID 546; active = well fitted curve in the direction sought with a large enough effect; an effect the other way counts as inactive or inconclusive;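 also: cells exposed to compound for 40 hours before reading; 0% = DMSO only and -100% = 100 µM tamoxifen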). Put shortly:
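Normal human renal glomerulus-derived kidney mesenchymal cells, 1000 per well in complete medium, were treated with compounds for 40 hr at 37 °C. Viability was read as intracellular ATP by CellTiter-Glo luminescence; AC50 values came from Hill-equation fits of qHTS concentration-response data.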

Test [19] addresses Cytochrome P450 1A2 (Homo sapiens) (UniProt P05177). Nature of the test: p450-cyp1a2 (AID 410; calls by dose curve; also: potency is read from the fitted curve at half-maximal effect;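 as to activity change, negative = inhibition: -100% = full effect of reference inhibitor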). Put shortly: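 Human CYP1A2 (20nM) demethylated Luciferin-ME at its Km (100uM) in 100mM KPO4. After 10 min compound preincubation, NADPH regeneration ran the reaction 60 min at room temperature. Luciferin was read by luminescence, normalized to 57 uM furafylline.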

Several values for one entry are separate records, joined by “and”; a condition that tells them apart may be missing. Identical values can stand only once. A number with no mark means an inactive call. Inconclusive results are not listed. Activity calls are given as the source filed them. Unless noted, calls follow the shape of the dose curve; as a rule, active = well fitted curve in either direction with a large enough effect (not every such curve was filed as active); inconclusive = small, poorly fitted or top-dose-only effect, or another doubt; inactive = flat fitted curve, though single readings scatter.

Sequence of Cytochrome P450 1A2 (Homo sapiens) (P05177 whole entry, looked up): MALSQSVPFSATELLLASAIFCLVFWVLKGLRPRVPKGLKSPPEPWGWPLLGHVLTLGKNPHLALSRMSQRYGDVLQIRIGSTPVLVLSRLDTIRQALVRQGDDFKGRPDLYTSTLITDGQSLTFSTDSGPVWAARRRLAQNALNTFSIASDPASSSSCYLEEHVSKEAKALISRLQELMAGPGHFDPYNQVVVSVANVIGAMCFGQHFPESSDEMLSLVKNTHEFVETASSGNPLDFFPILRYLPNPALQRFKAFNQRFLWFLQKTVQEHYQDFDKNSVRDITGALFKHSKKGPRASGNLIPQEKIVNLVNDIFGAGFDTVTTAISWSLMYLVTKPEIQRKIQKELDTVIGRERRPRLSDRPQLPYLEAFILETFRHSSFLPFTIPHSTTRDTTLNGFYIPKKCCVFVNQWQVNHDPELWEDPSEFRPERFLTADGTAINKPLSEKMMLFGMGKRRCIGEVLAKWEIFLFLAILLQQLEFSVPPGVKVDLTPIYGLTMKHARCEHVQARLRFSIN

Take `COc1ccc2[nH]cc(CCNC(C)=O)c2c1`: the outcome in test [1], in [9], in test [12], in test [15] and in test [18] was inactive. Further, the Potency in test [2], in test [3], in test [4], in [5], in test [6] and in test [7] was above 92 µM each time. Moreover, the Potency in test [10] was > 46 µM and > 20.6 µM; in [11], > 46 µM and > 20.6 µM. The activity change, negative = inhibition in [8] (at 17.2 µM (top of the series)) was -17.4%; in test [8] (at 38 µM (top of the series)) it was 14.9%. The activity change, negative = cytotoxicity in [13] was -15.6% and 3.75%. In addition, the Potency result in [14], in [16] and in [17] was “inactive” each time.

Regarding `Nc1nc2c(ncn2COC(CO)CO)c(=O)[nH]1`, the compound was classed as inactive in [1], in [9] and in [12]. Besides, in test [19], the Potency entry was “inactive”. The results for the activity change, negative = inhibition in test [8] (at 17.2 µM (top of the series)) and in test [8] (at 38 µM (top of the series)) were 3.07% and -0.352%, respectively. Also, the Potency in test [10] is > 46 µM and > 20.6 µM; in test [11], > 46 µM and > 20.6 µM.

Consider `CC[N+](CC)(CC)CCOc1cccc(OCC[N+](CC)(CC)CC)c1OCC[N+](CC)(CC)CC`, for which the result in [1], in test [9] and in [12] was inactive. Moreover, the Potency result in [19] was “inactive”. Also, the activity change, negative = inhibition in test [8] (at 17.2 µM (top of the series)) was -15.9%; in test [8] (at 38 µM (top of the series)), -22%. Also, the Potency in test [10] is > 46 µM and > 20.6 µM; in test [11] it was > 46 µM and > 20.6 µM.

For the compound `Cc1cn([C@H]2C[C@H](N=[N+]=[N-])[C@@H](CO)O2)c(=O)[nH]c1=O`, the call in test [1], in test [9], in test [12], in [15] and in test [18] was inactive. Also, the Potency in [2], in test [3], in test [4], in test [5], in [6] and in [7] was above 92 µM each time. For the same compound, the Potency in [10] is above 20.6 µM. Also, the activity change, negative = inhibition in test [8] (at 17.2 µM (top of the series)) is 15.9%. Besides, the activity change, negative = cytotoxicity in [13] was -7.33%. Besides, the Potency entry in test [14], in [16] and in test [17] was “inactive” throughout.

On to `CC(C)C(=O)Nc1ccc([N+](=O)[O-])c(C(F)(F)F)c1`, for which the result in test [1], in test [9], in test [12], in test [15] and in test [18] was inactive. The Potency is 2 µM (active) and 316 nM (active) in test [19]; above 92 µM in test [3]; 53.5 µM in [4]; above 92 µM in [5]; above 92 µM in [6]. Besides, the activity change, negative = inhibition in test [8] (at 17.2 µM (top of the series)) is -0.457%; in [8] (at 38 µM (top of the series)), 9.16%. Further, the activity change, negative = cytotoxicity in test [13] is -119% (active). In addition, the Potency result in [16] and in [17] was “inactive” throughout.

The values above are taken from PubChem BioAssay (NCATS).
